“And” between values parts separate entries of the source, which are not always exact repeats. Identical values can stand only once. Values without a mark were called inactive. Records with an inconclusive call do not appear. The source made the active and inactive calls. Unless noted, calls come from the whole dose curve; as a rule, active = well fitted curve in the direction sought with a large enough effect; inconclusive = small, poorly fitted or top-dose-only effect, or another doubt; inactive = no such curve, though single readings can be large; an effect the other way counts as inactive or inconclusive.

Test [1] concerns the target Cytochrome P450 2C19 (Homo sapiens) (UniProt P33261). The test can be described thus: qHTS Assay for Inhibitors and Substrates of Cytochrome P450 2C19 (AID 899). Note: nearly all actives have a fitted effect of over 60% in size. Note: potency is the fitted concentration of half-maximal effect. Put shortly:
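Human CYP2C19 (5nM) with Luciferin-H EGE at 10uM (its KM) in 50mM KPO4 was preincubated with compound for 10 min at 37C. NADPH regeneration started a 60 min 37C reaction. Luciferin was read by luminescence, normalized to 57uM ketoconazole.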
For orientation: In qHTS, concentration-response curves come from the screen itself.

Test [2] can be described thus: Confirmation and Secondary Assay for Modulators of Hemoglobin Beta Chain Splicing at IVS2 654 locus (AID 910).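 Note: per-well total GFP intensity by laser scanning cytometry after 2-day treatment; % of control where 0% means no effect.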 Put shortly: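 HeLa cells stably carrying EGFP interrupted by mutant beta-globin IVS2-654 intron (CMV-driven) were treated with compound for 2 days at 37C; corrected splicing was scored as total peak GFP intensity per well (488 nm excitation, 500-520 nm emission).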

Test [3] is described as follows: Confirmation and Secondary Assay for Modulators of Hemoglobin Beta Chain Splicing at IVS2 705 locus (AID 930).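 Note: HeLa cells stably expressing the EGFP-705 splicing reporter; GFP fluorescence per well restored by corrected splicing of the IVS2-705 intron in EGFP; series mostly up to about 46 µM; % of control where 0% means no effect.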 Put shortly: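 Fluorescence gain (488 nm laser, 500-520 nm PMT) reflects restored correct splicing of a mutant IVS2-705 intron inside EGFP in stably transfected HeLa cells after 2-day compound treatment.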
For test [4], the target named is Pyruvate kinase (Leishmania mexicana) (UniProt Q27686). The test can be described thus: qHTS Validation Assay for Inhibitors of Leishmania Mexicana Pyruvate Kinase (AID 945).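 Note: 0% = DMSO only neutral control wells.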 Put shortly: (§1)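 Compounds are tested as eight-point concentration series. Reactions contain 0.2 nM LmPYK E451W, 0.5 mM PEP, 0.1 mM ADP, 7 mM MgCl2 and 50 mM KCl at pH 7.2, run 1 h at room temperature, then read by PKLight luminescence.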
Sequence of Pyruvate kinase (Leishmania mexicana) (Q27686 2-499 E452W): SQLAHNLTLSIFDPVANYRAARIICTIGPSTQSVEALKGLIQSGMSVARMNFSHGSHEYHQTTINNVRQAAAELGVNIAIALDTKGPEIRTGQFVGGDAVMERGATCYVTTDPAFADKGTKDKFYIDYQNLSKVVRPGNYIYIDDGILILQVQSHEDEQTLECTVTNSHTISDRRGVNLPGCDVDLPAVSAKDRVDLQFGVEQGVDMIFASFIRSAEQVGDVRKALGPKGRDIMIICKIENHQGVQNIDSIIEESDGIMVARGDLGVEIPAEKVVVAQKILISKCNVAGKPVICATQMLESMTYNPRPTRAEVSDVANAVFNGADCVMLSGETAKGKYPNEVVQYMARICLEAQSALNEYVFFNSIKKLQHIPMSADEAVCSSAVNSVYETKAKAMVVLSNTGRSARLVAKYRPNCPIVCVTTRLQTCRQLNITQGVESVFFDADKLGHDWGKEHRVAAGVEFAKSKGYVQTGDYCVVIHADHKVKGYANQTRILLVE

For test [5], the target named is Pyruvate kinase PKM (Homo sapiens) (UniProt P14618). As to the kind of experiment: qHTS Assay for Activators of Human Muscle Pyruvate Kinase (AID 954; active = well fitted curve in the direction sought with a large enough effect, not every such curve was filed as active;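 note: 0% = uninhibited enzyme and -100% = no enzyme or full thiadiazolimine inhibition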). Put shortly: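 Enzyme was run at intermediate activity so both inhibitors and activators could be detected. ATP formed from ADP and PEP by 0.1 nM human PKM2 during a 1 h room-temperature incubation was quantified by coupled luciferase luminescence.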
Sequence of Pyruvate kinase PKM (Homo sapiens) (P14618 whole entry, looked up): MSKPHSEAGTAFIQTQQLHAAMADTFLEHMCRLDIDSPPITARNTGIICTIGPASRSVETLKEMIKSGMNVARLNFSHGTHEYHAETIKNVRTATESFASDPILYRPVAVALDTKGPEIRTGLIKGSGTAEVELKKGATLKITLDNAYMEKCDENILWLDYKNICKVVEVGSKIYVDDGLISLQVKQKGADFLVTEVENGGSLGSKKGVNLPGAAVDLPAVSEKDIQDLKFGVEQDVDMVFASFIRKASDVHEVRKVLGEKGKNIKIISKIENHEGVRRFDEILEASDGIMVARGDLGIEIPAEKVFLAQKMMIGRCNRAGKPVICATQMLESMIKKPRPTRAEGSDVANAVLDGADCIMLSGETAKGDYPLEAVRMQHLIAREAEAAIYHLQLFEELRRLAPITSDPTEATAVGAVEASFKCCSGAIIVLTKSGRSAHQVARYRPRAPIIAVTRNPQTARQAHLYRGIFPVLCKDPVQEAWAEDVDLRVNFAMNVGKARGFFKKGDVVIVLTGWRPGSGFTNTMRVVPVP

A short description of test [6]: qHTS Assay for Identification of Small Molecule Agonists for Hypoxia Response Element Signaling Pathway (AID 914; active = well fitted activation curve with a large enough effect in the signal ratio, with a control signal flat, not every such curve was filed as active; the % refers to the signal ratio; note: % of control where 0% means no effect). The conditions noted are these: ME-180 (cervical carcinoma) HRE-bla reporter, beta-lactamase ratio, CoCl2, 17 h; activation: hits give high values. In a few lines: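 A beta-lactamase reporter under hypoxia response element control in ME-180 cells served as the system. Compound titrations plus EC50 CoCl2 ran 17 h at 37 degrees Celsius; AC50 values were fitted from %Activity.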

Test [7] is described as follows: qHTS Assay for Identification of Small Molecule Agonists for Thrombopoietin (TPO) Signaling Pathway (AID 917). Note: % is set by controls: 0 for no effect and ±100 for the full control effect. Put shortly:
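IL-3-dependent murine pro-B Ba/F3 cells, stably transfected with human TPO receptor and GpIIb-promoter luciferase, are incubated 24 hrs at 37 C with test compound and 26 pM TPO; luciferase signal is read after 10 min at room temperature.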

Test [8] in a line: Cell Viability - LYMP2-001 (AID 921).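 Note: series mostly up to about 92 µM; 0% = DMSO only and full inhibition = tetraoctylammonium bromide control wells; nearly all actives have a fitted effect of over 70% in size.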 In a few lines: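 A lymphoblastoid cell line of human origin was treated with library compounds across a concentration series for 24 hours, and viable cell number was estimated from ATP-driven luciferase light output. Hill modeling gave AC50.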
The nature of test [9]: MultiTox-Fluor Cytotoxicity Assay - LYMP1-001 - Dead Cells (AID 946).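 Note: 0% = DMSO and 100% = tetraoctylammonium bromide.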 In a few lines:
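In this qHTS, 15 uM tetraoctylammonium bromide defined 100% and DMSO defined basal activity. Lymphoblastoid cells (LYMP1-001, 2500 per well) received compound for 16 hr at 37 C before a fluorogenic dead-cell substrate readout at 485/520 nm.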

The nature of test [10]: MultiTox-Fluor Cytotoxicity Assay - LYMP1-001 - Live Cells (AID 947).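 Note: 0% = DMSO only and full inhibition = tetraoctylammonium bromide control.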
Test [11] can be described thus: Cell Viability - LYMP1-002 - Assay at 16 hr (AID 948).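 Note: 0% = DMSO alone and full effect = 92 µM tetraoctylammonium bromide.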 In a few lines: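 In this qHTS, lymphoblastoid LYMP1-002 cells (human) receive compounds for 16 hr at 37 C. Viability is taken from CellTiter-Glo ATP luminescence, and AC50 derives from standard Hill fits.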
Test [12] can be described thus: MultiTox-Fluor Cytotoxicity Assay - LYMP1-002 - Live Cells (AID 955).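 Note: cells exposed to compound for 16 hours; % is set by controls: 0 for no effect and ±100 for the full control effect.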 In a few lines: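 Human lymphoblastoid LYMP1-002 cells, 2500/well, treated 16 h at 37 C in complete medium. Live-cell protease activity via GF-AFC fluorescence (Ex/Em 405/510) after 60 min reagent incubation; AC50 from Hill fits.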
A short description of test [13]: MultiTox-Fluor Cytotoxicity Assay - LYMP1-003 - Dead Cells (AID 961).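 Note: cells exposed to compound for 16 h at 37 °C; 0% = DMSO and 100% = tetraoctylammonium bromide; nearly all actives have a fitted effect of over 70% in size.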 Put shortly: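 Acute toxicity is scored as increased dead-cell protease activity in human lymphoblastoid LYMP1-003 cells after 16 h compound exposure in complete culture medium. Activity is normalized to DMSO basal and 15 uM tetraoctylammonium bromide as full response.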
Test [14] can be described thus: MultiTox-Fluor Cytotoxicity Assay - LYMP1-003 - Live Cells (AID 962).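 Note: cells exposed to compound for 16 hours at 37 °C; 0% = DMSO only and full loss = 92 µM tetraoctylammonium bromide; cytotoxic hits lower the live-cell protease signal.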 In a few lines: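 LYMP1-003 lymphoblastoid cells, 2500/well in complete medium, treated 16 h at 37 C; live-cell protease cleavage of GF-AFC read by fluorescence (Ex/Em 405/510) after 60 min reagent; AC50 from Hill fits of concentration-response.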
Test [15] is described as follows: Cell Viability - LYMP1-003 - Assay at 24 hr (AID 963).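 Note: plate controls were DMSO only for no effect and tetraoctylammonium bromide positive control for full effect.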 In a few lines:
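Human lymphoblastoid LYMP1-003 cells, 2500/well, treated 24 h at 37 C in complete medium. Viability read as intracellular ATP by CellTiter-Glo luminescence after 30 min at room temperature; AC50 from Hill-equation fits of qHTS concentration-response.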

Test [16] in a line: Cell Viability - LYMP1-003 - Assay at 40 hr (AID 964). Note: series mostly up to about 92 µM; % is set by controls: 0 for no effect and ±100 for the full control effect; nearly all actives have a fitted effect of over 60% in size. In a few lines:
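LYMP1-003 human lymphoblastoid cells, 2500/well, preincubated 5 h at 37 C, then treated with compound for 40 h at 37 C. Intracellular ATP read by CellTiter-Glo luminescence after 30 min at room temperature; AC50 from Hill-equation fits.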

Test [17] concerns the target Muscarinic acetylcholine receptor M1 (Rattus norvegicus) (UniProt P08482). The test can be described thus: qHTS Assay for Antagonists of Acetylcholine Muscarinic M1 Receptor: Kinetic Measurement of Intracellular Calcium Response (AID 943). Note: nearly all actives have a fitted effect of over 75% in size. Note: potency is the fitted concentration of half-maximal effect. In a few lines:
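CHO cells expressing rat M1 receptor, Fluo-4 loaded, preincubated 10 min with compound, then stimulated with EC80 carbachol (100 nM final). Kinetic calcium fluorescence over 4 min; response taken as peak over basal signal.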

Test [18] in a line: qHTS Assay for Identification of Small Molecule Antagonists for Thrombopoietin (TPO) Signaling Pathway (AID 918). Note: potency is the fitted concentration of half-maximal effect; nearly all actives have a fitted effect of over 60% in size. Particulars: TPO-dependent cell signaling reporter, antagonist mode. In a few lines:
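Murine Ba/F3 cells expressing human TPO receptor and a Glycoprotein IIb promoter-luciferase reporter, IL-3-starved overnight, treated with compound plus TPO at EC50 (26 pM final). After 24 h at 37 C, luminescence read to detect inhibitors.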

The target in test [19] is Pyruvate kinase (Leishmania mexicana) (UniProt Q27686). The test can be described thus: qHTS Validation Assay for Activators of Leishmania Mexicana Pyruvate Kinase (AID 959). Put shortly: as §1

Sequence of Muscarinic acetylcholine receptor M1 (Rattus norvegicus) (P08482 whole entry, looked up): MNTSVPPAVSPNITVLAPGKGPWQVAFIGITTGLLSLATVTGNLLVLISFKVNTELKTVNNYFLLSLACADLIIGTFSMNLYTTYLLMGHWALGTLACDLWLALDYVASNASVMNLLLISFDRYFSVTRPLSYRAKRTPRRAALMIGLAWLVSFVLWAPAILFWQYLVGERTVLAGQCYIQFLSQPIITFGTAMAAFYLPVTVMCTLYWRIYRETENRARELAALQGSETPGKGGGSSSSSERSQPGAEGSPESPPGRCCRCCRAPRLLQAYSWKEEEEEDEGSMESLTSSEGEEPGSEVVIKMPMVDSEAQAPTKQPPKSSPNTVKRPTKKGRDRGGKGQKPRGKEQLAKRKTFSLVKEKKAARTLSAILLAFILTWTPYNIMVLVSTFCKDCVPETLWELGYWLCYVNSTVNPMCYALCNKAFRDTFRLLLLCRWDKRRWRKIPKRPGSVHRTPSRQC
Sequence of Cytochrome P450 2C19 (Homo sapiens) (P33261 whole entry, looked up): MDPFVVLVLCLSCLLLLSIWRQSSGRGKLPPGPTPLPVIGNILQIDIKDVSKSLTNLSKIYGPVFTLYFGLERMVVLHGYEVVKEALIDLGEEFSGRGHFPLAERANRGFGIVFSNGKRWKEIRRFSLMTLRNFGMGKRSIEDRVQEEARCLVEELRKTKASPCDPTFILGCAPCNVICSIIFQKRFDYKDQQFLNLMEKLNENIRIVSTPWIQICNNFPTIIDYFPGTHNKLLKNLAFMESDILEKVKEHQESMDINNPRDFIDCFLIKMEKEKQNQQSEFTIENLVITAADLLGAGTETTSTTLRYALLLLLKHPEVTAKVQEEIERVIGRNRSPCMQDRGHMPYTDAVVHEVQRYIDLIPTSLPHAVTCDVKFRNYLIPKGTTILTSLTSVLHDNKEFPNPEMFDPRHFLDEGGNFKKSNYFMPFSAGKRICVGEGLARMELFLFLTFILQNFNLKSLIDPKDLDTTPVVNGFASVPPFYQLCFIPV

Regarding `O=C1CCc2cc(OCCCCc3nnnn3C3CCCCC3)ccc2N1`, the Potency entry in test [1], in test [2] and in test [3] was “inactive” throughout. The molecule was classed as inactive in [4] and in test [5].
For the molecule `NS(=O)(=O)c1cc2c(cc1Cl)NC=NS2(=O)=O`, the Potency entry in test [2], in test [8], in [3] and in [16] was “inactive” each time. Besides, the activation in test [6] is 13.9% and 2.11% and -1.51%. The molecule was classed as inactive in test [7], in test [4], in test [9], in [10], in test [11] and in test [5]. For the same molecule, the call in test [12], in [13], in test [14] and in test [15] was inactive.
Regarding `NNCCc1ccccc1`, in test [1], the Potency is 794 nM (active) and 316 nM (active). Moreover, the Potency result in [2] and in test [3] was “inactive” each time. Also, the molecule was classed as inactive in test [7], in test [4] and in test [5].
As for `CCCCNc1cc(C(=O)O)cc(S(N)(=O)=O)c1Oc1ccccc1`, the Potency entry in test [2], in test [3] and in [17] was “inactive” in each case. Besides, the outcome in test [7], in [4] and in test [5] was inactive.
Turning to `O=c1n(CCCN2CCN(c3cccc(Cl)c3)CC2)nc2ccccn12`, the Potency result in test [2] and in test [3] was “inactive” each time. The molecule was classed as inactive in test [7], in test [4] and in [5].
With `CCCc1nn(C)c2c(=O)[nH]c(-c3cc(S(=O)(=O)N4CCN(C)CC4)ccc3OCC)nc12`, the Potency result in [2] and in [3] was “inactive” in each case.
On to `Cc1oncc1C(=O)Nc1ccc(C(F)(F)F)cc1`, for which the Potency result in [1], in [2] and in [3] was “inactive” in each case. Besides, the molecule was called inactive in test [4] and in test [5].
Turning to `Nc1ccc(S(=O)(=O)Nc2ccnn2-c2ccccc2)cc1`, the Potency entry in test [1], in [2] and in test [3] was “inactive” throughout. Also, the molecule was called inactive in [4] and in test [5].
`Cc1ccc2c(c1)C(=O)[C@@]1(O)CCN(c3ccccc3)C1=N2`: in test [1], the Potency is 7.94 µM (active).
For the molecule `CN1CCN(CCCN2c3ccccc3Sc3ccc(C(F)(F)F)cc32)CC1`, the Potency entry in test [2] and in test [3] was “inactive” in each case. The Potency in test [18] was 15.8 µM (active). The result in test [4] and in test [5] was inactive.
With `C[C@]12CCC(=O)C=C1CC[C@@H]1[C@@H]2[C@@H](O)C[C@@]2(C)[C@H]1CC[C@]2(O)C(=O)CO`, the call in test [7], in test [4] and in [5] was inactive.
Turning to `Cc1[nH]c(=O)c(C#N)cc1-c1ccc2nccn2c1`, the call in [7], in test [4] and in test [5] was inactive.
With `O=C(O)COCCN1CCN(C(c2ccccc2)c2ccc(Cl)cc2)CC1` (configuration not stated), the Potency entry in test [2] and in [3] was “inactive” throughout.
On to `NCCc1ccc(O)c(O)c1`, for which the Potency entry in test [2], in test [3] and in [17] was “inactive” in each case. In addition, the result in test [4] and in test [5] was inactive.
Regarding `COc1ccc2nc(S(=O)Cc3ncc(C)c(OC)c3C)[nH]c2c1` (configuration not stated), the activation in [6] is -6.85% and -23.9%.
As to `Nc1nc2c(ncn2COCCO)c(=O)[nH]1`, the result in [7], in test [4] and in test [5] was inactive. The Potency result in [3] is “inactive”.
As for `CCCc1nc2c(C)cc(-c3nc4ccccc4n3C)cc2n1Cc1ccc(-c2ccccc2C(=O)O)cc1`, the Potency entry in [2] and in test [3] was “inactive” in each case.
Consider `CCc1ccc(CCOc2ccc(CC3SC(=O)NC3=O)cc2)nc1` (configuration not stated), for which the Potency result in [2] and in test [3] was “inactive” throughout.
As for `N[C@@H]1CONC1=O`, the outcome in [7], in [4] and in test [5] was inactive.
For the molecule `Cc1cn[nH]c1`, the molecule was classed as inactive in test [7], in [4] and in [5].
Regarding `Cc1ccccc1C(OCCN(C)C)c1ccccc1` (configuration not stated), the Potency entry in [2] and in test [3] was “inactive” in each case.
For `CC(C)(C)NCC(O)c1ccc(O)c(CO)c1` (configuration not stated), the Potency result in [2] and in test [3] was “inactive” each time.
As for `CCN(CC)CCCC(C)Nc1ccnc2cc(Cl)ccc12` (configuration not stated), the Potency entry in test [2] and in test [3] was “inactive” each time.
As to `N#Cc1ccc(C(c2ccc(C#N)cc2)n2cncn2)cc1`, in [6], the activation is -2.88%.
Regarding `Cc1cc2c(C(C)C)c(O)c(O)c(C=O)c2c(O)c1-c1c(C)cc2c(C(C)C)c(O)c(O)c(C=O)c2c1O`, the Potency result in test [2] and in test [3] was “inactive” in each case.
`CNC[C@H](O)c1cccc(O)c1`: the result in test [7], in test [4] and in test [5] was inactive. Moreover, in test [17], the Potency entry is “inactive”.
As for `OC(CN1CCC(Cc2ccc(F)cc2)CC1)c1ccc(Cl)cc1` (configuration not stated), the Potency in test [17] was 0.398 µM (active). Moreover, the molecule was called inactive in [4] and in test [5].
Regarding `CCn1cc(C(=O)O)c(=O)c2cc(F)c(N3CCNC(C)C3)c(F)c21` (configuration not stated), the Potency entry in [2] and in test [3] was “inactive” each time.
As to `Cc1cnc(NC(=O)C2=C(O)c3ccccc3S(=O)(=O)N2C)s1`, the Potency result in test [2] and in test [3] was “inactive” throughout. Besides, the outcome in test [4] was inactive.
On to `CC(C[N+](C)(C)C)OC(N)=O` (configuration not stated), for which the Potency result in [2] and in test [3] was “inactive” in each case.
Turning to `NC[C@H](O)c1ccc(O)c(O)c1`, the result in test [4] and in test [5] was inactive.
Take `CC(C)NCC(O)COc1ccc(COCCOC(C)C)cc1` (configuration not stated): the molecule was called inactive in [7], in test [4] and in test [5].
In the case of `Nc1nc2ccc(OC(F)(F)F)cc2s1`, the molecule was classed as inactive in test [7], in test [5] and in test [19].
Regarding `Cc1[nH]c(=O)c(C#N)cc1-c1ccncc1`, the outcome in [7], in test [4] and in [5] was inactive.

The values are drawn from PubChem BioAssay (NCATS).
